Reference: PubChem BioAssay (NCI)
The panel holds about 79,000 compounds, 15% with a hit somewhere; the sample as a whole holds those more often. Unmarked numbers belong to inactive results. The source made the active and inactive calls. Cut-off read from the data, not from the text of the source: active = growth inhibition above about 70%; inactive = the rest.

Experiments:
[1] = NCI Yeast Anticancer Drug Screen. Data for the rad50 strain (AID 155);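 note: 0% = growth of vehicle-only cultures of the same strain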; conditions: S. cerevisiae rad50 strain growth inhibition; at 50.0 µM; hits give high values
In short: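 A DNA repair-deficient yeast mutant serves as the test organism; compound-induced growth inhibition is calculated against vehicle-treated cells.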

[2] = NCI Yeast Anticancer Drug Screen. Data for the mec2-1 strain (AID 157); conditions: S. cerevisiae mec2-1 strain, at 50.0 µM, hits give high values
In short: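 Each compound was tested on mec2-1 yeast, a strain altered in DNA damage repair or cell cycle control. Growth inhibition is reported relative to vehicle.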

[3] = NCI Yeast Anticancer Drug Screen. Data for the sgs1 mgt1 strain (AID 161);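 note: 0% = growth of cultures given vehicle only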; conditions: S. cerevisiae sgs1 mgt1 strain, at 50.0 µM, hits give high values
In short: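 Genetically altered yeast, compound exposure, growth inhibition relative to vehicle.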

[4] = NCI Yeast Anticancer Drug Screen. Data for the cln2 rad14 strain (AID 165);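 note: 0% = growth equal to vehicle treated cultures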; conditions: S. cerevisiae cln2 rad14 strain, at 50.0 µM, hits give high values
In short: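 Test compounds were added to cln2 rad14 yeast cultures; inhibition of growth was then determined by comparison with vehicle treatment.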

[5] = NCI Yeast Anticancer Drug Screen. Data for the bub3 strain (AID 167); conditions: S. cerevisiae bub3 mutant strain, at 50.0 µM, hits give high values
In short: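 Inhibition values come from growth of compound-treated mutant yeast normalised to vehicle-treated controls.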

[6] = NCI Yeast Anticancer Drug Screen. Data for the mlh1 rad18 strain (AID 175); conditions: S. cerevisiae mlh1 rad18 strain growth inhibition; at 50.0 µM; hits give high values
In short: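 Inhibition values reflect reduced growth of mutant yeast versus vehicle-treated controls following compound exposure; the mutations affect DNA damage repair.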

Row | Compound | growth inhibition [1] | growth inhibition [2] | growth inhibition [3] | growth inhibition [4] | growth inhibition [5] | growth inhibition [6]
1 | CNC(=O)OCc1c(COC(=O)NC)c(-c2ccc(SC)cc2)n(C)c1C | 24.9% | 8.4% | 47.4% | 0.1% | 2.6% | 49.7%
2 | Cc1nc(Nc2ccc(Cl)cc2)c2cnn(-c3ccccc3)c2n1 | 29.1% | -7.2% | -8% | -35.9% | 6.75% | 26.9%
3 | Nc1ccc(C2SCC(=O)N2NS(=O)(=O)c2cccc(C(=O)O)c2)cc1 (stereo unspecified) | -21.3% | -24.1% | 6.8% | 0.8% | -46.2% | -54.5%
4 | Nc1cc(=O)n(-c2ccccc2)[nH]1 | -2.05% | -10.6% | -6.8% | -19.9% | -27.9% | 22%
5 | O=C(NNC(=O)c1ccncc1)c1ccncc1 | -22.9% | 1.2% | -9.45% | -30.3% | -2.4% | -23.9%
6 | CC(C)(C)OC(=O)NCCc1ccc(N)cc1 | -18.1% | -5.55% | 22.9% | -0.7% | 8.05% | -10.2%
7 | O=C(O)/C=N\Nc1nc2ccccc2[nH]1 | -1.85% | -5.95% | 1.9% | -11.1% | -8.05% | 6.8%
8 | N#Cc1nc(-c2ccccc2C(=O)O)oc1N | -0.5% | 9.8% | -16.1% | 5.7% | -7.15% | -62%
9 | COc1ccc2c3c(n(Cc4ccccc4)c(=O)c2c1)-c1cc(OC)c(OC)cc1C3C (stereo unspecified) | 36.1% | -21.7% | -1.25% | -26.6% | -20.4% | 23.1%
10 | C[N+](C)(CCNCC(N)=O)CC(N)=O | -17.6% | -4.2% | -19.1% | -9.95% | 5.15% | -1.5%
11 | O=c1c2ncccc2cc2n1CCc1c-2[nH]c2ccccc12 | -15.3% | -15.9% | 6.3% | -4.75% | -1.1% | -0.2%
12 | C/C=C/C1OC(OC)(OC)C1(OC)OC (stereo unspecified) | 38.8% | 9.85% | 18.9% | 3.25% | 11.3% | 11.6%
13 | COc1ccc(N2C(=O)c3c(C)ccc(C)c3C2=O)cc1 | -23.8% | 6.4% | 19.9% | -0.5% | -3.5% | 5.15%
14 | CC(C)OC(=O)c1ccc(=O)oc1 | 7.4% | -5.85% | -2.4% | -8.75% | -18.4% | -5.15%
15 | CN(C)C(=S)/N=c1\ssc(=S)n1Cc1ccccc1 | -10.4% | -24.9% | -4.55% | 16.4% | -17.9% | -86.5%
16 | CCCCCC(=O)/C=C/CC(CCCCCCC#N)C(CC(OC)OC)[N+](=O)[O-] (stereo unspecified) | -42.2% | -24.2% | 0.9% | 14.3% | -1.75% | -37.4%
17 | Cc1cc(Cl)nc2ccc([N+](=O)[O-])cc12 | 5.35% | 6.3% | -5.35% | -18.1% | 14.2% | 5.5%
18 | CN(C)c1ccc(C=Nc2ccc3c(c2)C(N2CCOCC2)c2ccccc2-3)cc1 (stereo unspecified) | -14.7% | -7% | -38.1% | -5.3% | -15.8% | 0.35%
19 | O=C(CCC1CCCCC1)OC1CCCC1 | 12% | -4.45% | -2.7% | -5.1% | -2.3% | 24.3%
20 | Nc1cccc2ccc(Cl)nc12 | 37.9% | 19.4% | 14.2% | 9.7% | 16.3% | -5%
21 | S=c1[nH]ncn2nc3ccccc3c12 | 0.15% | 2.5% | -2.25% | -45.5% | -3.85% | 1.7%

Row | Compound | growth inhibition [1] | growth inhibition [2] | growth inhibition [3] | growth inhibition [4] | growth inhibition [5] | growth inhibition [6]
22 | COC(=O)C1=C(C(=O)OC)C2CCC1O2 | -0.5% | -6% | -0.4% | -11.7% | 8.35% | -17.6%
23 | CCCC(CCC)(C(=O)O)C(=O)O | -10.3% | -25.1% | -12.5% | 27.5% | -17.9% | 11.5%
24 | COc1ccc2nccc(Cl)c2c1 | 12.2% | 12.3% | 1.6% | -6.55% | 15.2% | 6.45%
25 | CC1=NC(C(N)=O)C(=O)N1 (stereo unspecified) | -35% | -23.4% | -15.3% | -30.4% | -8.8% | -0.65%
26 | O=C(/C=C/c1ccccc1)Cc1nc2nnc(NC(=O)Nc3ccc(Cl)cc3)n2[nH]c1=O | -9.15% | 1.85% | 1.5% | -8.05% | 6.15% | 4.65%
27 | N#CC1c2ccccc2C=CN1C(=O)c1ccccc1 (stereo unspecified) | -15.9% | -15.9% | 12.5% | -18.9% | -8.95% | -24.4%
28 | COc1cc2c(cc1Cc1cc(OC)c(OC)c(OC)c1)OCO2 | 4.35% | -17.2% | 9.55% | -3.15% | 28.9% | 24.4%
29 | Cc1cccc(C(C)(O)c2cnc(C)n2Cc2ccccc2)c1 (stereo unspecified) | 5.1% | 14.2% | 10.8% | 18.8% | 9.35% | 15.2%
30 | CC1/C(=N/Nc2ccc([N+](=O)[O-])cc2)CC2C3(C)CCC2(C(C)C(=O)O)C(=O)C13 (stereo unspecified) | 78% (active) | 33.4% | 83.5% (active) | 45.7% | 44.8% | 88.7% (active)
31 | CCN(CC)C1Oc2cc3c(cc2C(c2cc(OC)c(O)c(OC)c2)C1C)OCO3 (stereo unspecified) | -14.6% | -23.9% | -7.7% | 3.35% | -7.1% | 3.85%
32 | CC1=C(Br)C(=O)C(C(C)C)=CC1=O | -38.2% | -20.6% | -6.75% | -4.9% | 3.5% | 0.9%
33 | O=C(O)c1cccc(NC(=O)C(F)(F)F)c1 | -1.1% | 1.6% | -18.9% | -29.4% | -6.05% | -2.15%
34 | Cc1ccc(OCc2ccccc2)n[n+]1[O-] | -20.6% | -16.8% | -10.8% | -9.85% | -9.7% | -3%
35 | CCOC(=O)c1cn(Cc2ccccc2)c(=O)n1Cc1ccccc1 | 36% | 23.3% | 23.5% | -2.4% | 42.5% | 56.1%
36 | COC(=O)/C=C1/Nc2c(N)nc(N)nc2NC1=O | 15.1% | 8.2% | 5.95% | -2.1% | -0.9% | 3.15%
37 | COc1ccc(N=c2nc3n4c(c(Br)cc(Br)c4n2)NC(C(Br)(Br)Br)=N3)cc1 | 1.7% | 1.2% | 6.25% | -15.3% | 4.35% | 41.1%
38 | CCNC1=CC(=O)c2ncccc2C1=O | 47.9% | 15.7% | 27.7% | -8.25% | 39.2% | 28.4%
39 | Nc1nnc(-c2ccccc2O)o1 | 36.3% | 4.25% | 23.7% | 33.1% | 21.4% | 32.2%
40 | Cc1ccc(OCC2OC(n3cnc4c(N(C)C)nc(Br)nc43)CC2Oc2ccc(C)cc2)cc1 (stereo unspecified) | 17.5% | -4.8% | 13.1% | 12.6% | 2.45% | -17%
41 | O=C1CSC(=S)N1 | -8.05% | -7.9% | 13.3% | 10.8% | -7.15% | 20.9%
